The text below walks through data of the supplement of paper PMC6522484.

± gives the standard deviation of the averaged measurements.

For experiment [1], the system named is DLD1. Description: cell viability (CellTiter-Glo) relative to plate median (fraction of plate median); higher = more viable cells. As to conditions: 5 µM; treatment time 24 h; reporter: 7TFP. Summed up: (§1)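 For this screen, colorectal cancer cell lines carrying stable lentiviral TCF/Wnt firefly luciferase reporters, either 7TFP or TCF4/Wnt, were seeded into 384-well plates. A day's wait of 24 h preceded addition of library compounds at a final 5 µM, which stayed on the cells for 24 h. Firefly luciferase or CellTiterGlo luminescence, read on parallel plates, was normalised to the plate median per well, and the reported value is the mean of two independent replicates.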
(ATP-based viability assays read luminescence as a measure of living cells.)

For experiment [2], the system named is HCT116. The experiment is described as above. As to conditions: 5 µM; treatment time 24 h; reporter: TCF4/Wnt. Summed up:
as §1

Experiment [3] deals with SW480. The description is as above. To be noted: 5 µM; treatment time 24 h; reporter: 7TFP. In short, it runs like this: as §1
Experiment [4] relates to DLD1. The experiment is described as follows: TCF/Wnt firefly luciferase reporter signal relative to plate median (fraction of plate median); higher = higher Wnt reporter signal. To be noted: 5 µM; treatment time 24 h; reporter: 7TFP. Summed up:
as §1
A general note: Reporter assays use an easily measured gene product as a stand-in for the process of interest.

In experiment [5] the test system is SW480. Described as above. To be noted: 5 µM; treatment time 24 h; reporter: 7TFP. Summed up: as §1

For `OCC(S)CS` (stereo not given), the cell viability in experiment [1] was determined as 0.884 ± 0.063; in experiment [2], 0.956 ± 0.018; in experiment [3], 0.944 ± 0.032. For the same compound, the “TCF/Wnt firefly luciferase reporter signal” value is 0.921 ± 0.057 in experiment [4] and 0.936 ± 0.066 in experiment [5].
Turning to `C[C@H]1CC2C3CCC4=CC(=O)C=C[C@]4(C)[C@@]3(F)[C@@H](O)C[C@]2(C)[C@@]1(O)C(=O)COP(=O)(O)O` (stereo not given in full), the cell viability in experiment [1] is 0.93 ± 0.063; in experiment [2] it was 0.942 ± 0.028; in experiment [3] it was 0.952 ± 0.029. The entries for the “TCF/Wnt firefly luciferase reporter signal” value in experiment [4] and in experiment [5] were 1.03 ± 0.09 and 1.06 ± 0.028, respectively.
Turning to `N=C(N)NS(=O)(=O)c1ccc(N)cc1`, the figures for the cell viability in experiment [1], in experiment [2] and in experiment [3] were 0.943 ± 0.044, 0.892 ± 0.057 and 0.981 ± 0.027, respectively. The “TCF/Wnt firefly luciferase reporter signal” value amounted to 0.962 ± 0.033 in experiment [4] and 0.986 ± 0.048 in experiment [5].
Take `COc1cc2ccc(=O)oc2c(OC)c1OC`: the cell viability in experiment [1] is 1.05 ± 0.075; in experiment [2], 1.05 ± 0.064; in experiment [3] it was 1.025 ± 0.0071. Further, the figures for the “TCF/Wnt firefly luciferase reporter signal” value in experiment [4] and in experiment [5] were 0.993 ± 0.081 and 0.931 ± 0.045, respectively.
For `COc1cc2ccc(=O)oc2cc1O`, the cell viability in experiment [1] was 1.09 ± 0.064; in experiment [2], 1.09; in experiment [3] it was 1.12 ± 0.085. Besides, the “TCF/Wnt firefly luciferase reporter signal” value turned out to be 0.999 ± 0.059 in experiment [4] and 0.892 ± 0.12 in experiment [5].
For `C[C@@]12C[C@@]3(O)O[C@@H](O1)[C@]1(COC(=O)c4ccccc4)[C@H]3C[C@@]12O[C@@H]1O[C@H](CO)[C@@H](O)[C@H](O)[C@H]1O`, the cell viability in experiment [1] turned out to be 1.06 ± 0.014; in experiment [2], 0.887 ± 0.12; in experiment [3] it was 1.015 ± 0.0071. Further, the “TCF/Wnt firefly luciferase reporter signal” value in experiment [4] stood at 0.941 ± 0.052; in experiment [5] it was 1.01 ± 0.21.
Consider `N=C(NCCCCCCNC(=N)NC(=N)Nc1ccc(Cl)cc1)NC(=N)Nc1ccc(Cl)cc1`, for which the results for the cell viability in experiment [1], in experiment [2] and in experiment [3] were 0.952 ± 0.031, 1.02 ± 0.11 and 1.07 ± 0.028, respectively. Also, the “TCF/Wnt firefly luciferase reporter signal” value in experiment [4] was 1.07 ± 0.021; in experiment [5], 0.851 ± 0.052.
Regarding `CC(=O)Oc1ccc2c(c1C(C)C)CCC1C(C)(C)CCC[C@]21C` (stereo not given in full), the cell viability in experiment [1] was 1.18 ± 0.22; in experiment [2], 1.15 ± 0.071; in experiment [3], 1.05 ± 0.05. Further, the “TCF/Wnt firefly luciferase reporter signal” value in experiment [4] was found to be 0.98 ± 0.11; in experiment [5], 0.962 ± 0.047.
For the compound `CO[C@H]1C[C@@H]2CC[C@@H](C)[C@@](O)(O2)C(=O)C(=O)N2CCCC[C@H]2C(=O)O[C@H]([C@H](C)C[C@@H]2CC[C@@H](O)[C@H](OC)C2)CC(=O)[C@H](C)/C=C(\C)[C@@H](O)[C@@H](OC)C(=O)[C@H](C)C[C@H](C)/C=C/C=C/C=C/1C`, the cell viability in experiment [1] was 1.18 ± 0.028; in experiment [2] it was 0.976 ± 0.049; in experiment [3] it was 1.35 ± 0.11. In addition, the “TCF/Wnt firefly luciferase reporter signal” value in experiment [4] is 0.838 ± 0.15; in experiment [5] it was 1.2 ± 0.21.
In the case of `CC(C(=O)O)c1cccc(Oc2ccccc2)c1` (stereo not given), the cell viability was 0.968 ± 0.088 in experiment [1], 0.98 ± 0.0057 in experiment [2] and 0.988 ± 0.06 in experiment [3]. For the same compound, the “TCF/Wnt firefly luciferase reporter signal” value in experiment [4] was found to be 1.04 ± 0.085; in experiment [5] it was 1.11 ± 0.042.
Turning to `COc1cc(/C=C/C(=O)O)ccc1O`, the results for the cell viability in experiment [1], in experiment [2] and in experiment [3] were 1.004 ± 0.0092, 1.11 ± 0.057 and 1.01 ± 0.038, respectively. Moreover, the entries for the “TCF/Wnt firefly luciferase reporter signal” value in experiment [4] and in experiment [5] were 0.972 ± 0.069 and 1.12 ± 0.078, respectively.
Turning to `CS(=O)(=O)c1ccc([C@@H](O)[C@@H](CO)NC(=O)C(Cl)Cl)cc1`, the cell viability in experiment [1] turned out to be 0.914 ± 0.055; in experiment [2], 0.958 ± 0.06; in experiment [3], 0.925 ± 0.014. Moreover, the “TCF/Wnt firefly luciferase reporter signal” value in experiment [4] worked out at 0.982 ± 0.018; in experiment [5], 0.814 ± 0.058.
As to `CCCCCC[C@H]1CC[C@@](O)([C@@](C)(O)C(=O)N[C@@H]2C(=O)N3NCCC[C@@H]3C(=O)N(O)[C@@H](COC)C(=O)NCC(=O)N3NCCC[C@H]3C(=O)N(O)[C@H](C)C(=O)O[C@H]2C)OC1C` (stereo not given in full) [Diperamycin], the cell viability turned out to be 1.15 ± 0.099 in experiment [1], 1.23 ± 0.035 in experiment [2] and 1.11 ± 0.099 in experiment [3]. The “TCF/Wnt firefly luciferase reporter signal” value in experiment [4] was determined as 1.06 ± 0.11; in experiment [5], 0.926 ± 0.0014.
Regarding `C[C@@H]1O[C@@H]1P(=O)(O)O`, the cell viability stood at 1.04 in experiment [1], 0.995 ± 0.15 in experiment [2] and 1.06 ± 0.028 in experiment [3]. Besides, the results for the “TCF/Wnt firefly luciferase reporter signal” value in experiment [4] and in experiment [5] were 1.03 ± 0.028 and 0.997 ± 0.22, respectively.
On the same counts, the results for `CN[C@H](CC(=O)O)C(=O)O` are 0.99 ± 0.028, 0.966 ± 0.049, 0.957 ± 0.0042, 1.02 ± 0.014 and 0.85 ± 0.045.
For `NCCS(=O)(=O)O` the same measures were 1.04 ± 0.021, 1.01 ± 0.061, 0.978 ± 0.02, 0.9735 ± 0.00071 and 1 ± 0.037.
On the same counts, the results for `COC(=O)c1c(C)cc(OC(=O)c2c(C)cc(O)c(C=O)c2O)c(C)c1O` are 1.06 ± 0.021, 1.07 ± 0.092, 1.06 ± 0.064, 1 ± 0.14 and 1.04 ± 0.028.
Consider `CC1(C)CCC[C@]2(C)[C@@H]3[C@H]1[C@@H](O)[C@@]2(C)C[C@H]3O`, for which the cell viability in experiment [1] was 1.005 ± 0.0071; in experiment [2] it was 0.991 ± 0.11; in experiment [3], 1.12 ± 0.014. Further, the “TCF/Wnt firefly luciferase reporter signal” value in experiment [4] came to 0.981 ± 0.023; in experiment [5], 1.13 ± 0.014.
As for `CC(=O)O[C@@H]1CC(=O)[C@@]2(C)C(CC(=O)[C@]3(C)C2CC[C@@]2(C)[C@H](c4ccoc4)OC(=O)C4OC423)C1(C)C` (stereo not given in full), the cell viability in experiment [1] was 1.025 ± 0.0071; in experiment [2], 1.025 ± 0.0071; in experiment [3], 0.981 ± 0.0057. Also, the entries for the “TCF/Wnt firefly luciferase reporter signal” value in experiment [4] and in experiment [5] were 0.986 ± 0.12 and 1.05 ± 0.098, respectively.
As for `OCC(O)CN1CCN(c2ccccc2)CC1` (stereo not given), the cell viability in experiment [1] was found to be 0.979 ± 0.058; in experiment [2], 0.995 ± 0.035; in experiment [3] it was 0.964 ± 0.033. For the same compound, the “TCF/Wnt firefly luciferase reporter signal” value in experiment [4] worked out at 0.83 ± 0.029; in experiment [5], 0.9255 ± 0.005.
With `CC(CCC(=O)O)[C@H]1CCC2C3C[C@H](O)[C@@H]4C[C@H](O)CC[C@]4(C)C3CC[C@@]21C` (stereo partly drawn) [alpha-HYDROXYDEOXYCHOLIC ACID], the cell viability is 1.04 ± 0.13 in experiment [1], 1.1 ± 0.078 in experiment [2] and 1.06 ± 0.014 in experiment [3]. Moreover, the “TCF/Wnt firefly luciferase reporter signal” value in experiment [4] was 0.947 ± 0.1; in experiment [5], 0.974 ± 0.052.
`C[C@H](CCC(=O)O)[C@H]1CC[C@H]2[C@@H]3CC[C@@H]4C[C@H](O)CC[C@]4(C)[C@H]3C[C@H](O)[C@]12C`: the cell viability in experiment [1] is 0.982 ± 0.025; in experiment [2] it was 1.04 ± 0.11; in experiment [3] it was 1 ± 0.024. The “TCF/Wnt firefly luciferase reporter signal” value in experiment [4] came out at 1.03 ± 0.13; in experiment [5], 1.01 ± 0.053.
`CNCCCC12CCC(c3ccccc31)c1ccccc12`: the results for the cell viability in experiment [1], in experiment [2] and in experiment [3] were 1.07 ± 0.085, 1.085 ± 0.0071 and 1.07 ± 0.071, respectively. In addition, the “TCF/Wnt firefly luciferase reporter signal” value in experiment [4] stood at 1.04 ± 0.035; in experiment [5], 1.1 ± 0.042.
As to `CC(C)c1ccc2c(c1)CC[C@H]1[C@](C)(CN)CCC[C@]21C`, the cell viability came out at 1.04 ± 0.028 in experiment [1], 1.07 ± 0.092 in experiment [2] and 1.06 ± 0.028 in experiment [3]. The results for the “TCF/Wnt firefly luciferase reporter signal” value in experiment [4] and in experiment [5] were 1.18 ± 0.071 and 1.03 ± 0.13, respectively.
For `COc1cc(C)cc2ccc(-c3ccc4c(c3O)[C@@H](C)N[C@H](C)C4)c(O)c12` the same measures were 1.17 ± 0.19, 1.04 ± 0.077, 1.05 ± 0.021, 1.05 and 1.015 ± 0.0071.
In the case of `CC[N+](CC)(CC)CCOc1cccc(OCC[N+](CC)(CC)CC)c1OCC[N+](CC)(CC)CC`, the cell viability was determined as 0.9365 ± 0.0021 in experiment [1], 0.972 ± 0.017 in experiment [2] and 0.945 ± 0.093 in experiment [3]. The “TCF/Wnt firefly luciferase reporter signal” value in experiment [4] came to 0.989 ± 0.1; in experiment [5] it was 0.873 ± 0.21.
For `CCCC(CCC)C(=O)O` the same measures were 1.03 ± 0.045, 1.09 ± 0.035, 0.973 ± 0.052, 1.115 ± 0.0071 and 1.06 ± 0.078.
For `CCOC(=O)c1c(C)c(Cl)c(O)c(Cl)c1O` the same measures were 0.991 ± 0.042, 0.987 ± 0.013, 0.9025 ± 0.0078, 0.966 ± 0.013 and 0.994 ± 0.052.
